Hits are enriched below; roughly 2.1% of the tested compounds scored in any of these assays.
TDP-43 yeast inh: rescues yeast growth from TDP-43 toxicity; TDP-43 expressing yeast growth rescue, BacTiter-Glo, 24 h; Potency, µM (highest dose often 46.1 µM), without a hit: at the top dose growth rescue (activation), hits mostly activators; 410,000 compounds, 1.8% hits; also: % of control where 0% means no effect; nearly all actives have a fitted effect of over 50% in size
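Galactose-induced TDP-43 yeast, OD600=0.02, compound pinned; 24 hr, 30 deg C; BacTiter-Glo luminescence for growth. Inhibitors of TDP-43 toxicity read as activators.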
Abeta yeast res: compounds reversing amyloid beta toxicity in yeast; yeast expressing A-beta42, growth rescue, OD600, 48 h; response scale: 0% DMSO, 100% iron-clioquinol control; Potency, µM (titrated, usually from 46.1 µM), hits mostly activators; 410,000 compounds, 0.063% hits; also: nearly all actives have a fitted effect of over 55% in size
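Yeast A-beta toxicity model in growth medium with pinned compounds, 48 h at 30 C; growth read as absorbance at 600 nm. Normalized to FeCl3/clioquinol equimolar mix (positive) and DMSO (negative).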
FUS yeast rescue: suppressors of FUS proteinopathy in yeast | S. cerevisiae FUS-expressing, growth rescue, OD600, 24 h | Potency, µM (doses to about 76.6 µM), most hits filed as activators | 390,000 compounds, 0.24% hits | AID 1347120;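 also: plate controls were DMSO vehicle for no effect and reference control for full effect; nearly all actives have a fitted effect of over 55% in size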
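Galactose (2%) drives FUS expression in yeast precultured in raffinose; seeding density OD 0.005. Test compounds incubated 24hr at 30C and 99% humidity before absorbance at 600 nm was measured.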
aSyn rescue: rescues yeast growth from alpha-synuclein toxicity; Yeast expressing alpha-synuclein, growth rescue, BacTiter-Glo, 24 h; Potency, µM (doses to about 46.1 µM), inactives show top-dose growth rescue (activation), actives largely listed as activators; 370,000 compounds, 0.14% hits; also: % of control where 0% means no effect; nearly all actives have a fitted effect of over 65% in size
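Screening used galactose-induced yeast with toxic alpha-synuclein levels, exposed to compound for 24 hr at 30 deg C. Cell growth, read with BacTiter-Glo luminescence, gave the measured signal.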
* = called active by the depositor; i = inactive; ? = inconclusive; nt = no result shown; [ ] = another dose, or the depositor's remark. Calls follow the shape of the dose curve; as a rule, active = well fitted curve in the direction sought with a large enough effect; inconclusive = small, poorly fitted or top-dose-only effect, or another doubt; inactive = no such curve, though single readings can be large; an effect the other way counts as inactive or inconclusive. Potency is read from the fitted curve at half-maximal effect.

SMILES | TDP-43 yeast inh | Abeta yeast res | FUS yeast rescue | aSyn rescue
CC(C)n1c(N2CCN(C(=O)Nc3ccccc3)CC2)nc2ccccc21 | -9% | i | i | 1%
O=C(Cc1ccc2c(c1)OCCO2)Nc1cc(Cl)ccc1N1CCOCC1 | -13% | i | i | -2%
O=C(O)c1cccnc1C(=O)N1CCc2c([nH]c3ccccc23)C1C(F)(F)F (stereo unspecified) | -7% | i | i | -1%
CC(=O)N1CCOCCOCCN(C(C)=O)CCOCC1 | -25%[0.397 µM] | i | i | -9%
Cc1ccc(NC(=S)NNC(=O)c2cn(C)nc2C)cc1 | 6% | i | i | -12%
CCOC(=O)N1CCC(NC(=O)c2cc3c(-c4ccc(OC)c(OC)c4)nn(C)c3s2)CC1 | -1% | i | i | -4%
S=C(NC1CC1)SCc1ccco1 | 28µM* | i | i | 7%
COc1ccc(/C=N/NC(=O)c2cc(C)oc2C)cc1OCc1ccccc1 | -6% | i | i | -1%
NS(=O)(=O)c1ccc(CCNC(=O)C2CCN(S(=O)(=O)c3cnc[nH]3)CC2)cc1 | -18% | i | 25µM* | -14%
CCn1nc(NS(=O)(=O)c2ccc([N+](=O)[O-])cc2)c2cc3cc(C)ccc3nc21 | -11% | i | i | 0%
CCNC(=O)CN(c1ccccc1)S(=O)(=O)c1ccc(Cl)cc1 | -17% | i | i | 1%
CCOc1ccccc1N(CC)C(=O)c1cc2c(=O)n(CC)c3ccccc3c2s1 | 12% | i | 32µM* | nt
CCOC(=O)c1cc2c(C)n(-c3ccc(C)cc3)c(C)c2ccc1=O | 20µM* | i | i | -3%
CCOC(=O)c1c(-c2ccc(OC)cc2)oc2ccc(OCc3ccccc3C)cc12 | -1% | i | i | 0%
C=CCNc1nc(Nc2ccc(OC)cc2)nc(OC)n1 | 20µM* | i | i | -15%
CCOC(=O)CSc1nnc(CNc2ccc(Cl)cc2)n1-c1ccccc1 | ? | i | i | 27%
COc1ccc(CN2C(=O)c3cccnc3C2Nc2ccc(OC)c(Cl)c2)cc1 (stereo unspecified) | -7% | i | 32µM* | 1%
Oc1ccc(C=NN=C2c3ccccc3-c3ccccc32)c(O)c1 | 11µM* | i | nt | -35%
C[C@]12CC[C@@H]3c4ccc(O)cc4CC[C@H]3[C@@H]1CCC2=O | 4.5µM* | i | i | 4%
CCc1sc(C(=O)Nc2nc(C)cs2)cc1C | 20µM* | i | i | -24%
CCCc1nc(SCC(=O)Nc2nc3c(s2)CCCC3)c2ccccc2n1 | 1% | i | ? | -9%
COc1cc(/C=C/C(=O)c2ccc(O)cc2)ccc1OCC#N | -9% | i | nt | 1%
Cc1cc(C)c(S(=O)(=O)NCc2ccc3c(c2)OCO3)cc1C | ? | i | i | 20%
Cc1[nH]c(-c2ccc(F)cc2)cc1C(=O)N1CCN(c2ccccc2)CC1 | 18µM* | i | i | ?
CC(=O)c1cccc(NC(=O)C2C3C=CC(C4CC34)C2C(=O)O)c1 (stereo unspecified) | 22µM* | ? | i | 1%
SMILES | TDP-43 yeast inh | Abeta yeast res | FUS yeast rescue | aSyn rescue
CC1(OC(=O)C2CCCC2)C(=O)C=C2C=C(c3ccsc3)N(CC3CC3)C=C2C1=O (stereo unspecified) | 20% | i | i | 1%
COc1ccc(Cc2nn3c(-c4ccccc4OC)nnc3s2)cc1 | ? | i | i | -4%
CCc1cc2ccc(C)cc2nc1SCC(=O)N1CCN(C(=O)c2ccco2)CC1 | 14µM* | i | nt | 4%
COC(=O)C1=C(C)N(c2ccc(Cl)c(Cl)c2)C(=O)C1 | 13µM* | i | i | -11%
Cc1cc(C(=O)N2CCCC(C)(C(=O)NS(=O)(=O)C3CC3)C2)n(C(C)(C)C)n1 (stereo unspecified) | 26% | i | i | 0%
Cc1c(C(=O)NCCSCc2ccc(F)cc2)cnn1-c1ccc(Cl)cc1 | 13µM* | i | i | 11%
O=S(=O)(Nc1cc(Br)cc2cccnc12)c1cccc2ccccc12 | nt | nt | nt | 25µM*
CCCCNc1oc(-c2ccc(COc3ccccc3C)o2)nc1C#N | -4% | i | i | nt
c1ccc(CN(Cc2ccccc2)C(c2ccnc3ccccc23)c2nnnn2-c2ccc3c(c2)OCCO3)cc1 (stereo unspecified) | 21% | i | i | 3%
COc1ccc(Cl)cc1NC(=O)CN(C)CC(=O)Nc1ccccc1-c1ccccc1 | ? | i | i | 10%
CCN(CC)S(=O)(=O)c1ccc(N2CCOCC2)c(NC(=O)c2cc3ccccc3o2)c1 | 35µM* | i | i | -6%
Cc1ccc2c(c1)nnn2C1CCN(C(=O)C2CCCCC2)CC1 | 20µM* | i | i | 4%
Cc1ccnc(NC(=S)NC(=O)c2cccs2)c1 | 16µM* | i | nt | -7%
Clc1ccccc1CSc1nc2ccncc2[nH]1 | 9% | i | i | -7%
COc1ccc(OCCn2cnc(Cl)c2Cl)cc1 | 16% | i | i | 3%
COc1ccc(C(C)(O)c2nc(-c3cnc4ccccc4c3)cs2)cc1 (stereo unspecified) | 35µM* | i | i | ?
COc1ccc(C(=O)O/N=C(\N)c2cccc(C)c2)cc1OC | 22µM* | i | i | -52%
COC(=O)C1(C(=O)OC)C(C(=O)c2ccccc2)C1c1ccccc1 (stereo unspecified) | -13% | i | nt | -5%
Cc1c(N=C/C=C/c2ccccc2)cnn1C | 19% | i | i | 2%
CCN(CC)c1nc2c(S(=O)(=O)c3ccccc3)nnn2c2ccc(Cl)cc12 | 13µM* | i | ? | nt
Cc1ccc(C(=O)Nc2ccccc2Sc2ccccc2)cc1 | 5% | i | i | 12%
Cc1cc(Br)ccc1NC(=S)NCCc1ccccc1 | ? | 11µM* | i | 8%
CCOC(=O)c1cccc2c1-c1ccccc1/C2=N/O | 14µM* | i | i | -13%
COc1ccccc1CNC(=O)COc1ccc(C)cc1 | 11µM* | i | i | 23%
CSc1nc(N2CCOCC2)c2ccccc2n1 | -13% | i | i | -7%
SMILES | TDP-43 yeast inh | Abeta yeast res | FUS yeast rescue | aSyn rescue
Cc1ccccc1N1C(=O)Cc2ccccc2C1=O | -4% | ? | i | -3%
CCc1ccc2oc(-c3cc(NC(=O)c4cccs4)ccc3Cl)nc2c1 | 18µM* | i | i | -8%
CN1/C(=C\C(=O)c2cccnc2)C(C)(C)c2ccccc21 | 3% | i | i | 12%
CCOC(=O)C1CCN(C(=S)Nc2ccccc2)CC1 | -11% | i | i | -2%
CCOc1cccc(C(=O)NC(=S)Nc2cccnc2)c1 | ? | ? | i | -8%
CCOc1nc(Nc2ccccc2)nc(OCC)n1 | ? | i | i | 5%
O=C(CCc1nc2ccccc2s1)NCc1ccccc1F | 12% | 20µM* | i | -1%

High-throughput results from PubChem.
